Compound activity deposited in PubChem BioAssay by several laboratories.
Mcl1 Noxa PPI: Mcl-1/Noxa interaction inhibition. Q07820. TR-FRET Mcl-1/Noxa peptide binding, 2 h. inhibition, % at 21.7 µM. 220,000 tested, 1.5% active;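 active means compounds that cut the protein-peptide binding signal by more than 50% relative to plate controls in a single-dose test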;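 further: His-tagged Mcl-1 with rhodamine Noxa BH3 peptide and terbium anti-His antibody; 0% = Mcl-1 plus Noxa peptide wells and 100% = peptide-only wells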
Target sequence (Q07820 whole entry, looked up): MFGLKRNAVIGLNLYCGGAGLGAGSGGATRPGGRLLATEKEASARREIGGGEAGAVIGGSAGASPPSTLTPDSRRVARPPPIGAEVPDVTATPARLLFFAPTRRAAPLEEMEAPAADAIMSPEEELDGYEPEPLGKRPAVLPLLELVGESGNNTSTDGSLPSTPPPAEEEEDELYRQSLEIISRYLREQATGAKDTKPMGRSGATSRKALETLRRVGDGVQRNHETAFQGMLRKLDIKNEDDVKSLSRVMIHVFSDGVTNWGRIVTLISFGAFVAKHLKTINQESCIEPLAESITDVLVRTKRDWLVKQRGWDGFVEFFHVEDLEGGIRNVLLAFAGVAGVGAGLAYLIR
p47phox inh: blocks human p47phox regulatory protein of NADPH oxidases. p47phox/p22phox peptide binding, fluorescence polarization, 2 h. inhibition, % at 24.7 µM. 220,000 tested, 0.53% active;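 active means inhibition above about 30%, limit read from the data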;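 further: 0% = p47phox with labelled peptide and 100% = labelled peptide alone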
Mcl-1 Bim block: disrupts Bim peptide binding to human Mcl-1; Bead-based flow cytometry, Bim peptide-Mcl-1 binding; AID 1009; Q07820; 190,000 tested, 0.1% active; inhibition, % at 10 µM; in the data active means inhibition above about 40%;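 further: 0% = no compound tracer wells and 100% = peptide blocker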
14-3-3 Bad PPI: disrupts binding of bovine 14-3-3 zeta to phospho-Bad peptide; P63103; 220,000 tested, 0.71% active; inhibition, % at 21.7 µM; TR-FRET 14-3-3zeta/Dy647-pBad peptide displacement, 1 h;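 active means inhibition above about 70%, limit read from the data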;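 further: 0% = full 14-3-3 plus peptide FRET controls and 100% = background without 14-3-3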
Target sequence (P63103 whole entry, looked up): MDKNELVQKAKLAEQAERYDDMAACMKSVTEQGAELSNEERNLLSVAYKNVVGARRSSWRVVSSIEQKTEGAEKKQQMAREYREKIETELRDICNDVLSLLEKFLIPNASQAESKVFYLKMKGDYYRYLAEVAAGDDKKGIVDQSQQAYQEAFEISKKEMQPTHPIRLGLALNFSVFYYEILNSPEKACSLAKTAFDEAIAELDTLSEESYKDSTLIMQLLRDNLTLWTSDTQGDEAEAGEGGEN
Mcl1 Bid PPI: disrupts binding of human Mcl-1 to Bid peptide; inhibition, % at 21.7 µM; AID 1021; TR-FRET Mcl-1/Bid-Dy647 peptide binding, 1536-well; 220,000 tested, 0.97% active;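 active means compounds that cut the binding signal by more than half at the single screening dose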;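 further: His-tagged Mcl-1 with europium anti-His antibody binding Bid BH3 peptide; 0% = Mcl-1 plus peptide wells and 100% = peptide-only wells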
* hit, by the source's call; . = not tested or not shown; [ ] = another dose, or the depositor's remark. Compounds with a hit are over-represented: about 3.1% of the library has one in this group of screens.

SMILES	Mcl1 Noxa PPI	p47phox inh	Mcl-1 Bim block	14-3-3 Bad PPI	Mcl1 Bid PPI
N#CCCN(Cc1ccccc1)C(=O)c1cccs1	7	-5	.	1	20
Cc1nn2c(-c3cccc(NC(=O)CSc4nc5ccccc5o4)c3)nnc2c2ccccc12	-114	-37	-4	-5	31
Cc1sc2nc3c4ccccc4c(NCc4ccco4)nn3c(=O)c2c1C	67*	-35	10	5	-1
CCN(CC)S(=O)(=O)c1cccc(NC(=O)c2cc3ccccc3o2)c1	3	-24	0	7	-23
COc1cccc(NC(=O)C(c2ccccc2)N2CCCC2)c1 (stereo not drawn)	11	1	0	3	-14
O=C(Nc1ccc2oc(-c3cccnc3)nc2c1)c1ccc(Br)o1	23	-50	0	67	52*
Nc1nc2n(n1)C(c1ccco1)CC(c1ccccc1)N2 (stereo not drawn)	-31	46*	0	4	-22
C=CCn1c(=NC(=O)c2ccco2)sc2cc(C(=O)OC)ccc21	-38	9	-5	57	29
Cc1ccc(-n2cc(-c3ccccc3)c3c(NN4CCOCC4)ncnc32)cc1	18	94*	-1	-28	-35
CC(C)c1onc(C(=O)NC2CCCC2)c1[N+](=O)[O-]	9	-11	0	-2	-7
Oc1ccccc1NCC(O)Cn1ccc2ccccc21 (stereo not drawn)	74*	-2	1	41	33
C/C(=C\c1ccccc1)CN1CCN(c2ccccc2)CC1	5	-5	-3	12	3
COc1ccc(Nc2ccc(S(=O)(=O)N3CCCCC3)cc2[N+](=O)[O-])cc1	15	0	0	85*	-7
COc1ccccc1C1C2=C(N=c3s/c(=C/c4cccc(OCC(=O)O)c4)c(=O)n31)c1ccccc1CC2 (stereo not drawn)	107*	-45	-3	-4	82*
O=c1ccc2[n+]([O-])c3ccc(O)cc3oc-2c1	74*	-298	.	25	-74
COCCn1cnnc1SCC(=O)Nc1cc(OC)c([N+](=O)[O-])cc1C	-8	-4	1	-7	-15
COc1ccc(Nc2cc(C)c3c(O)cccc3n2)cc1	77*	-4	.	4	-58
O=c1[nH][nH]c2cc(=O)n(-c3ccc(Cl)cc3)nc12	-6	6	2	92*	-100
COC(=O)c1ccc2nc(Nc3nc4ccc(F)cc4s3)sc2c1	95*	-89	-6	77*	81*
CCOC(=O)C1CCCN(c2ccc(NC(=O)c3snc4c(=O)[nH]c(C)nc34)cc2)C1 (stereo not drawn)	84*	-4	0	1	2
Oc1ccc(/C=N/N=C(c2ccccc2)c2ccccc2)c(O)c1O	101*	-3	-1	17	6
Cc1cc(C)c2c(N)c(C(=O)Nc3ncc(C)s3)sc2n1	41	-11	-2	10	-23
Cc1ccc2oc(C(Cl)(Cl)Cl)cc(=O)c2c1	35	-7	-4	26	17
Cc1n(-c2ccccc2)c2ccc(Cl)cc2[n+]1CCO	16	-11	1	11	-35
Cc1ccc(S(=O)(=O)Nc2ccc(N=Nc3ccc(O)cc3)cc2)cc1	53*	-6	5	-4	-12
SMILES	Mcl1 Noxa PPI	p47phox inh	Mcl-1 Bim block	14-3-3 Bad PPI	Mcl1 Bid PPI
Nc1cc(-c2ccc(Cl)cc2)nn1-c1ccccc1	27	-2	-5	-8	-16
CCSc1ccc(-c2ccc(C)cc2)nn1	10	37*	0	3	0
c1ccc2c(c1)ccc1ncccc12	15	-6	-2	-7	-12
O=C(c1cnccn1)N(Cc1cccs1)C1(C(=O)NC2CCCCC2)CCCCC1	6	-4	54*	3	1
COc1ccc(C(=O)Sc2nncc3ccccc23)cc1	0	-6	-4	-11	-40
O=C(Nc1ccc(N2CCOCC2)cc1)c1ccc(S(=O)(=O)N2CCCCC2)cc1	-2	37*	-4	-5	-38
CC(NC(=O)c1cc(COc2c(F)cccc2F)on1)c1cnn(-c2ccccc2)c1 (stereo not drawn)	-3	-8	1	1	-5
COc1cccc(NC2=NCC(=O)N2Cc2cccs2)c1	15	-2	-3	71*	17
CCOc1ccc(-c2ccc(/C=C3/C(=N)N4C=CSC4=NC3=O)o2)c([N+](=O)[O-])c1	129*	0	1	84*[fluorescence artefact?]	89*
Nc1nc2c(c(=O)[nH]1)C(c1cccc3ccccc13)C1=C(N2)c2ccccc2C1=O (stereo not drawn)	94*	-16	4	4	14
O=C(Nc1cccnc1)c1ccc(S(=O)(=O)c2ccc(Cl)cc2)cc1	7	-13	0	85*	-19
O=C(CSc1ccsc1[N+](=O)[O-])N1CCN(c2ccccc2)CC1	65*	0	-5	-1	5
O=[N+]([O-])c1ccc(-c2cc(-c3ccc(Cl)cc3)n[nH]2)cc1	81*	-63	3	65	44
CO/N=C1\CCn2c1c(C)c1ccccc12	9	-3	.	71*	44
CCCC(=O)c1ccc(N2CCN(C(=O)OCC)CC2)c(F)c1	-4	-5	-1	77*	-5
CCn1c2ccccc2c2cc(/C=N/NC(=O)c3ccc(O)cc3)ccc21	42	-48	-5	1	-7
Cc1ccccc1NC(=O)Cn1nnc2ccccc21	4	0	1	4	1
Cc1cc(=O)oc2cc(OCC3CC(c4ccc(N(C)C)cc4)=NO3)ccc12 (stereo not drawn)	29	-17	-1	-8	52*
NC1=NC[C@@H](Cc2ccc(O)cc2)N1CCCCC1CCCCC1	-4	-9	.	-6	-26
CCC(CO)NCc1cc(OC)c(OCC(=O)NCCc2ccccc2)cc1Br (stereo not drawn)	8	-8	-5	-5	-10
CCCCNC(=O)c1cc(C)nc2ccccc12	3	-20	.	1	-6
CCc1ccc(N2C(=O)CC(NNc3nc4ccccc4s3)C2=O)cc1 (stereo not drawn)	8	-8	-7	1	-25
C=C(C)C(=O)Nc1cccc(C2=NOC3(C2)C[C@@H](C(N)=O)N(C(=O)/C(C)=C/C)C3)c1 (stereo partly drawn)	73*	-6	.	34	-114
CC(C)Cn1c(S(=O)(=O)O)nc2ccccc21	8	-11	.	4	-33
O=C1C2C3C=CC(C3=C(c3ccccc3)c3ccccc3)C2C(=O)N1Cc1ccccc1 (stereo not drawn)	64*	-8	0	16	20
Cc1ccc2nc(NC(=O)c3ccc(N4C(=O)CCC4=O)cc3)sc2c1	58*	-29	1	0	0
O=C(O)CSc1cc(C(=O)c2ccccc2O)cn2c(=O)c3c4c(sc3nc12)CCCC4	80*	-19	.	75*	51*
O=C(COc1cccc2c1CCN(Cc1ccccc1)C2=O)NCc1ccco1	3	-16	-1	2	-27
O=C(Nc1cc(C(F)(F)F)ccc1N1CCOCC1)c1ccccc1F	0	-3	-2	73*	-20
